Results: PubChem BioAssay AID720648 (The Scripps Research Institute Molecular Screening Center, 2013)
The whole screen tested about 370,000 compounds, of which about 3,100 (0.84%) were called active.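 How the source made its calls: active means inhibition above the mean of compounds lying between control limits plus 3 SD, set per campaign (cut at about 8.5% in these data); inactive means the rest.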 For the sample, actives were picked, then their nearest neighbours and some compounds at random.

Target: Disintegrin and metalloproteinase domain-containing protein 17 (Homo sapiens) (UniProt P78536)
Sequence (P78536 215-824 limits assumed): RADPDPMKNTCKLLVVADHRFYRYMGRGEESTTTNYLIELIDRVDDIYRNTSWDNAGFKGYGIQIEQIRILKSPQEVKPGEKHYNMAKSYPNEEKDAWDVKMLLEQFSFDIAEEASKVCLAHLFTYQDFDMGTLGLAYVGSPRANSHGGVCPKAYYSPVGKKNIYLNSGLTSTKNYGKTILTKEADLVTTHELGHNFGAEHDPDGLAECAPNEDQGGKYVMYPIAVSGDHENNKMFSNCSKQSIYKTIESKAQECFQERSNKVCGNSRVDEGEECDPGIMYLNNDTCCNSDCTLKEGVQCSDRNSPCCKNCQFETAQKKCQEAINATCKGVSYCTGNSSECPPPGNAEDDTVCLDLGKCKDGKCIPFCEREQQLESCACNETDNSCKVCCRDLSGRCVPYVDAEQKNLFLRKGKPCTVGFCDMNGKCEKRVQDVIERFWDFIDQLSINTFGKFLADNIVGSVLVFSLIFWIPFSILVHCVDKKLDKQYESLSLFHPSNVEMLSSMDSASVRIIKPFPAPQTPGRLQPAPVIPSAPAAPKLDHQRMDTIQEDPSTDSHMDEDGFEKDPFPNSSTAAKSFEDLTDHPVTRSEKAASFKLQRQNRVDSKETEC
Test: ADAM17 inhibitors, primary screen, biochemical, QFRET (AID 720648);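 further: 0% = DMSO-only wells as the low control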
Details: recombinant ADAM17, EDANS/DABCYL FRET peptide cleavage; at 6.95 µM; hits give high values

inhibition, active:
CN(C)c1ccc(NC(=O)NC2CCCCN(Cc3ccc(Cl)cc3)C2=O)cc1 (stereo not given) 8.69%, COc1ccc(-c2ccc(CN3C(CC(C)C)C(=O)N(Cc4cn(CC5CCCCC5)nn4)CCS3(=O)=O)cc2)cc1 (stereo not given) 9.87%, Cc1ccc(C(=O)Nc2ccc(C)c(S(=O)(=O)N(C)C)c2)s1 9.87%, O=C(COC(=O)c1ccccc1)Nc1ccccc1Sc1ccccc1 9.99%, COc1ccc(C(CNC(=O)c2cc(S(=O)(=O)Nc3cccc(C)c3)ccc2C)N2CCCC2)cc1 (stereo not given) 10.3%, COC(=O)c1c(C)[nH]c(C(=O)/C=C/c2ccc(Cl)cc2)c1C 9.17%, CCOc1ccccc1CNS(=O)(=O)c1cc(-c2cc(C)no2)ccc1C 10.2%, O=C(CSc1nc(Nc2ccccc2)nc(N2CCOCC2)n1)Nc1cc(Cl)ccc1O 10.2%, COc1ccccc1C(=O)NCC(=O)OCC(=O)NNC(=O)c1ccc(Br)cc1 13%

inhibition, inactive:
O=S1(=O)c2ccc(Br)cc2OC[C@H](Cc2ccccc2)N1Cc1cn(Cc2ccccc2)nn1 -10.2%, CC(C)(C)OC(=O)NCc1cc(F)ccc1/C=C/S(=O)(=O)NCCc1ccccc1 4.18%, Cc1ccc2[nH]cc(CCNC(=O)C3CCCCC3)c2c1 0.5%, CN1C[C@]2(C=C3CCCCC3n3c(=O)n(-c4ccccc4)c(=O)n32)N=C1NC(=O)c1ccccc1 (stereo not given in full) -0.93%, N#C/C(=C\c1cccnc1)C(=O)Nc1ccc(SC(F)F)cc1 2.16%, CCOc1cc(C(=S)N2CCOCC2)ccc1OS(=O)(=O)c1ccc(Br)cc1 -3.87%, CCCCN1CCN(C(=O)c2ccc3c(c2)NC(=O)C(C)(C)O3)CC1 1.41%, O=C(CSc1ccccc1)Nc1cc(Cl)ccc1Oc1ccccc1 2.94%, C=CCN(C)CC#Cc1ccccc1 4%, C[C@H](NC(=O)c1nc[nH]c1C(=O)NCC(=O)OC(C)(C)C)c1ccccc1 -0.12%, C=CC[C@@H](Cc1ccc(F)cc1)C(=O)OC[C@H]1CCCN1C(=O)[C@H](CC=C)CC(=O)N(CCO)Cc1ccccc1 1.4%, CC1(C(=O)NCc2ccc3c(c2)OCO3)CCN1CCc1ccccc1 (stereo not given) 4.37%, Cc1cc(NS(=O)(=O)c2ccc(NC(=O)CSc3nnc(-c4ccc(C(C)(C)C)cc4)n3Cc3ccco3)cc2)nc(C)n1 0.8%, CC1Cc2ccccc2N1C(=O)CSc1nc2ccccc2o1 (stereo not given) 2.14%, COC(=O)C1CN(Cc2cn(Cc3ccc(F)cc3)nn2)CCS(=O)(=O)N1Cc1ccc(Cl)cc1 (stereo not given) 1.41%, CCOC(=O)[C@]12CCCC3=C1N(CCC3)C(=O)[C@@H](CC(=O)N1CCSCC1)C2 0.18%, CN(CC(=O)Nc1ccc(S(=O)(=O)N2CCCC2)cc1)Cc1ccc(Cl)c(Cl)c1 4.22%, COc1ccccc1C(=O)CSc1nnc(-c2ccccn2)n1-c1ccccc1 -0.51%, CNC(=O)C[C@H]1C(=O)N(c2ccc(OC)cc2)C[C@@H]1Cc1ccccc1 -1.23%, Cc1cc(C)c(C#N)c(SCc2ccc3c(c2)OCO3)n1 -0.68%, COc1ccc(CN(C(=O)c2cccs2)c2nccs2)cc1OC 0.3%, CCCCC(=O)NNC(=S)NC(=O)C(c1ccccc1)c1ccccc1 1.95%, c1csc(-c2nnc(SCc3nc4ccccc4[nH]3)o2)c1 -10.2%, N[C@@H](Cc1ccccc1)C(=O)N1CCC[C@@H]1C(=O)N1CCC2CCN(S(=O)(=O)c3ccccc3)CC21 (stereo not given in full) -3.15%, COC(=O)[C@]1(C#N)CC(=O)N(CC2CCCCC2)[C@@H]1c1ccccc1 4.54%, CCCCCN1CCCCC(NC(=O)C(C)CCC)C1=O (stereo not given) -3.79%, COc1ccc(-n2c(SCC(=O)Nc3ccccc3-c3ccccc3)nnc2-c2cccnc2)cc1 -1.39%, C=CC(COCc1ccccc1)N(Cc1ccccc1)S(=O)(=O)c1ccccc1Br (stereo not given) -0.15%, CCOC(=O)C(=O)N(Cc1ccccc1)c1ccccc1C(=O)Nc1cc(OC)ccc1OC 4.35%, CC(=O)Nc1ccc(OC[C@@H](O)CN2CCC(C(O)(c3ccccc3)c3ccccc3)CC2)cc1 2.29%, FC(F)(F)c1cccc(NC(=S)OC2CCC23CCC(c2ccccc2)CC3)c1 (stereo not given) 4.59%, COc1ccccc1CC1(C)C(=O)Nc2ccc(OC(F)(F)F)cc21 (stereo not given) 6.39%, COCCNC(=O)c1ccc(-n2c(SCc3cccnc3)nc3ccccc3c2=O)cc1 -0.26%, Cc1ccc(C(=O)NCC(=O)O)s1 3.71%, O=C(C1=C[C@H](c2ccc(C(F)(F)F)cc2)C[C@H](OCc2ccc(CO)cc2)O1)N1CCN(Cc2ccccc2)CC1 5.72%, Cc1c(C)c2ccc(OCC(=O)N3CCN(c4cccc(Cl)c4)CC3)cc2oc1=O -9.1%, O=C(NCCCc1ccccc1)[C@H](Cc1ccccc1)NC1(C(=O)NCCc2c[nH]c3ccccc23)CCC1 3.66%, COC(=O)c1ccccc1Sc1c(/C=N/OCc2ccc(Cl)cc2)c(C(F)(F)F)nn1C -4.94%, COc1ccc(C(CNC(=O)c2ccc(S(=O)(=O)Nc3ccccc3C)cc2)N2CCOCC2)cc1 (stereo not given) -1.54%, O=c1c(-c2ccc(Cl)cc2)[n+]([O-])c2ccccc2n1OCc1nc2ccccc2[nH]1 -12.2%, COc1cc(NC(=O)c2cc(-c3ccc(F)cc3OC(C)C)n[nH]2)cc(OC)c1OC 3.11%, C=CCN1C(=O)[C@H](CC(=O)N2CCN(C(=O)OCC)CC2)[C@@]2(C(=O)OCC)CCCC=C12 -4.33%, O=C1CCC2(CCC(c3ccc(Cl)cc3)CC2)N1CCO (stereo not given) 1.61%, COc1cccc(NS(=O)(=O)c2ccc(-c3coc(C)n3)cc2)c1 0.72%, COc1ccccc1C(=O)NCC(=O)NCCSc1ccc(Br)cc1 2.38%, O=C(OC12CCCN(C1)/C(=C/c1ccccc1)C2)c1ccco1 (stereo not given) 6.28%
